AmpC det inh: Promiscuous and Specific Inhibitors of AmpC Beta-Lactamase (assay with detergent); 0.09% of 71,000 active; purified AmpC, nitrocefin hydrolysis with detergent; Potency, µM (doses to about 28.7 µM), for the others: top-dose activity change, negative = inhibition; P00811; active = well fitted curve in the direction sought with a large enough effect; inconclusive = small, poorly fitted or top-dose-only effect; also: % is scaled to controls: 0 for no effect and ±100 for the full control effect
Target sequence (P00811 whole entry, looked up): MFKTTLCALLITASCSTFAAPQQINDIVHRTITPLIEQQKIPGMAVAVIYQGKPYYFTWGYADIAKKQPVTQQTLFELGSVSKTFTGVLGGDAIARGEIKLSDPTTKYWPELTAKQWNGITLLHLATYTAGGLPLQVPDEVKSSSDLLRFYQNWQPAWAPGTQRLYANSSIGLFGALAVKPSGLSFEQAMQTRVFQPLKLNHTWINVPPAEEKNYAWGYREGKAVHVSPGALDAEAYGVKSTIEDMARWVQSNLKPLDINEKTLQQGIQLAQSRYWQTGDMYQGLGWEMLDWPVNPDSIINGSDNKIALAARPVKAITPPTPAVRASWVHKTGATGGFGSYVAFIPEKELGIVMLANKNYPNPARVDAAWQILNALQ
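E. coli AmpC (5.3 nM) in 20 mM phosphate pH 7.0 with 0.01% Triton X-100, preincubated 15 min RT with compound; nitrocefin (2 uL of 800 uM stock) hydrolysis followed by 480 nm absorbance every 20 s over 4 min.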
SmPrx2 inh: Schistosoma Mansoni Peroxiredoxins (Prx2). Potency, µM. 0.07% of 65,000 active. Schistosoma mansoni peroxiredoxin 2 (Prx2). S. mansoni Prx2 activity coupled to TGR/GSH (TGR is thioredoxin glutathione reductase), NADPH fluorescence loss, qHTS
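qHTS, coupled TGR/Prx2 format; 15 min compound preincubation at RT; reaction started with H2O2 (2.5 mM aliquot); kinetic NADPH fluorescence decrease, ex 365/em 450 nm.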
Anthrax LT inh: qHTS Assay for Anthrax Lethal Toxin Internalization. Cells, anthrax lethal toxin internalization, FRET ratio (460/530). Potency, µM (top dose mostly 40 µM), without a hit: top-dose activity change, negative = inhibition, actives largely listed as inhibitors. 0.67% of 70,000 active. AID 912, 2007; also: % is scaled to controls: 0 for no effect and ±100 for the full control effect; nearly all actives have a fitted effect of over 50% in size
AmpC inh no det: Promiscuous and Specific Inhibitors of AmpC Beta-Lactamase (assay without detergent); Potency, µM (titrated, usually from 28.7 µM), for the others: top-dose activity change, negative = inhibition; P00811; 1.8% of 71,000 active; AmpC nitrocefin hydrolysis, absorbance 480 nm, no detergent; also: % of control where 0% means no effect
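AmpC in 20 mM phosphate buffer pH 7.0 was preincubated 15 min at room temperature with compounds. Nitrocefin (800 uM stock) was then added and hydrolysis followed at 480 nm every 20 s for 4 min.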
* = called active by the depositor; ? = inconclusive; . = no result shown; [ ] = dose if it differs, or a comment. Shown are actives, neighbours in structure and some others; about 2.6% of the full set was active somewhere. Unless noted, calls follow the shape of the full dose curve. Potency is read from the fitted curve at half-maximal effect.

SMILES	AmpC det inh	SmPrx2 inh	Anthrax LT inh	AmpC inh no det
O=C(NCCc1ccccc1)C1CCCN(S(=O)(=O)c2cccnc2)C1 (stereo not given)	-1.5%	>57	-0.5%	2.7%
N#CC1=C2SCN(c3ccccc3)CN2C(=O)CC1c1cccs1 (stereo not given)	-4.7%	>57	-12.8%	-6.0%
FC(F)(F)c1cc(-c2ccco2)nc(NCc2ccco2)n1	15.9%	>57	?	-6.6%
Cc1n[nH]c(C)c1S(=O)(=O)N1CCCC(C(=O)NC2CCCc3ccccc32)C1 (stereo not given)	11.2%	>57	-10.3%	3.98µM*[single pt active]
CCCc1cc(C(=O)Nc2sc(C)c(C)c2C(=O)OCC)no1	21.0%	>57	?	3.98µM*[single pt active]
Cc1cc(C(=O)CSc2nc3ccccc3n2CCC#N)c(C)n1Cc1cccs1	-0.8%	>57	-26.4%	15.8µM*
O=C(O)/C(=C\c1ccccc1)Cc1ccccc1	-2.6%[5.75 µM]	>57	-4.9%[8 µM]	5.8%[5.75 µM]
CCOC(=O)C1CCCN(C(=O)c2ccc(CS(=O)(=O)Cc3ccccc3C)o2)C1 (stereo not given)	-1.7%	>57	?	52.7%
CN(C)CCCCN1CCc2c(n(C)c3ccccc23)C1=O	-3.4%[5.75 µM]	>57	-3.6%[8 µM]	17.1%[5.75 µM]
c1csc(Cc2nc(-c3ccc(-n4cccc4)cc3)no2)c1	12.5%	>57	2.4%	12.6µM*
COc1ccc(NC(=O)NCCCN2CCCC2=O)cc1	11.5%	>57	-2.4%	3.98µM*[single pt active]
CC(=O)c1ccc(OCC(O)CN2CCN(CCO)CC2)cc1 (stereo not given)	11.3%	>57	1.2%	3.98µM*[single pt active]
CCC(C)[C@@H](C(=O)Nc1ccc(OC)c(OC)c1)N1Cc2ccccc2C1=O (stereo not given in full)	13.3%	>57	9.3%	3.98µM*[single pt active]
CSc1ccc(C2Nc3ccccc3-c3cc(C)nn32)cc1 (stereo not given)	1.6%	>57	12.6µM*	3.4%
Cn1c([N+](=O)[O-])cnc1CN1CCN(CCO)CC1	1.0%[5.75 µM]	>57	1.2%[8 µM]	-12.0%[5.75 µM]
Cc1cc(/C=N/n2cnnc2)c(C)n1-c1cccc(Cl)c1	-3.0%	.	12.4%	52.3%
Cc1ccccc1-c1nc(CS(=O)(=O)CC(=O)NCCN2CCOCC2)c(C)o1	6.1%	>57	-11.8%	53.8%
COC(=O)[C@H](N)Cc1ccc(Cl)cc1	-1.3%	>57	2.1%	-5.1%
COc1cccc(-n2c(Cc3cc(=O)[nH]c(=O)[nH]3)nnc2SCc2cccnc2)c1	13.6%	>57	-1.4%	3.98µM*[single pt active]
CC(C)c1ccc(C(O)(C(=O)O)c2ccc(C(C)C)cc2)cc1	-3.7%[5.75 µM]	>57	-7.0%[8 µM]	5.3%[5.75 µM]
COc1ccc2[nH]cc(CCNC(=O)C3CCCNC3=O)c2c1 (stereo not given)	9.9%	>57	-2.4%	2.51µM*[single pt active]
CCCc1cc(C(=O)Nc2cccnc2)no1	11.4%	>57	-12.9%	3.98µM*[single pt active]
COc1ccc([C@@H](Nc2ccccn2)c2cc(C(C)(C)C)cc(C(C)(C)C)c2O)cc1	-2.0%[5.75 µM]	>57	?	-15.0%[5.75 µM]
Fc1ccccc1N1CCN(CCCNc2ccc3nncn3n2)CC1	15.4%	>57	-14.1%	3.98µM*[single pt active]
CN(C)CCCN1C(=O)CSC1c1ccccc1 (stereo not given)	10.7%	>57	-12.4%	3.16µM*[single pt active]
SMILES	AmpC det inh	SmPrx2 inh	Anthrax LT inh	AmpC inh no det
Cn1c(=O)n(CC(=O)Nc2ccc(F)cc2)c2ccccc21	-5.6%	>57	-8.3%	2.5%
COc1ccc(Cn2c(=O)[nH]c3cc(C(=O)NCc4ccc5c(c4)OCO5)ccc3c2=O)cc1	-3.5%	>57	-5.6%	12.6µM*[single pt active]
CC(N)=O	-1.7%	>57	.	11.9%
CC[C@H]1CN(C)[C@H]2Cc3c([nH]c4ccccc34)C(=O)C[C@H]1[C@H]2C(=O)OC	16.7%[5.75 µM]	>57	-13.5%[8 µM]	-3.0%[5.75 µM]
CCc1cc2c(=O)n(Cc3ccco3)c(SCc3c(C)noc3C)nc2s1	6.7%	>57	10µM*	28.6%
CN(CC(=O)O)CC(=O)O	-1.9%[5.75 µM]	>57	2.7%[8 µM]	-14.3%[5.75 µM]
Cc1ccc(OCC(O)CN2CCN(CC(O)COc3ccc(C)cc3)CC2)cc1 (stereo not given)	1.5%	>57	7.8%	103.3%
CCc1ccc(C2C(C#N)=C(N)SC(N)=C2C#N)s1	0.7%	>57	10µM*	-22.1%
COc1ccccc1-c1ccc2ncnc(N3CCNCC3)c2c1	10.7%	>57	?	11.6%
CCCNC(=O)C(Cc1ccccc1)NS(=O)(=O)c1ccc2c(c1)CCC(=O)N2 (stereo not given)	12.7%	>57	-13.7%	3.98µM*[single pt active]
CCOC(=O)N1CCC(NC(=O)C2CCCN(Cc3nc(-c4cccc(Cl)c4)oc3C)C2)CC1 (stereo not given)	10.2%	>57	?	89.9%
O=C(NCCC1=CCCCC1)c1ccc2c(=O)n3c(nc2c1)CCCCC3	4.2%	>57	12.6µM*	104.4%
COc1ccc(Cl)cc1-c1nc(-c2ccc(Br)o2)no1	12.9%	>57	-8.1%	3.16µM*[single pt active]
COc1cccc(C2CC(c3ccccc3)Nc3nc(N)nn32)c1 (stereo not given)	9.4%	>57	4.2%	3.98µM*[single pt active]
CSCC[C@@H](C(=O)Nc1ccc2c(c1)OCCO2)N1Cc2ccccc2C1=O	8.1%	>57	-7.0%	3.98µM*[single pt active]
Cc1ccccc1-c1nc(CS(=O)CC(=O)NCCN2CCOCC2)c(C)o1 (stereo not given)	14.8%	>57	-6.3%	3.98µM*[single pt active]
O=S(=O)(c1ccc(Oc2ccc(S(=O)(=O)N3CCOCC3)cc2)cc1)N1CCOCC1	-1.2%	.	-15.0%	107.7%
Nc1nc(SCC(=O)c2ccc(Oc3ccccc3)cc2)n[nH]1	21.1%	>57	?	10µM*
CCOc1ccc2nc(NC(=O)COC)sc2c1	-4.1%	>57	6.3%	8.0%
O=c1ccc2cc(O[C@@H]3O[C@@H](CO)[C@@H](O)[C@@H](O)[C@H]3O)c(O)cc2o1	1.0%	>57	?	0.0%
O=C1CC(N2CCC(c3nc4ccccc4[nH]3)CC2)C(=O)N1Cc1ccccc1 (stereo not given)	-2.6%	>57	0.0%	36.3%
CN(C)CCCNc1c2c(nc3ccc(Cl)cc13)CCCC2	-3.6%[5.75 µM]	>57	?	-5.9%[5.75 µM]
NS(=O)(=O)c1ccc(NC(=O)CCC2CCCCC2)cc1	9.0%	.	-21.9%	7.94µM*
C/C(=N\O)c1cccc[n+]1Cc1ccccc1	-6.2%[5.75 µM]	>57	-8.9%[8 µM]	1.4%[5.75 µM]
Cc1cc(C)cc(NC(=O)CSc2nnc(Cn3c(=O)sc4ccccc43)n2C)c1	8.6%	>57	-1.2%	3.98µM*[single pt active]
COc1ccc(-c2noc(C3CCCN(C(=O)CCc4ccccc4)C3)n2)cc1 (stereo not given)	0.6%	>57	-0.1%	77.2%
COc1ccc(-c2coc3cc(O[C@@H]4O[C@@H](CO)[C@@H](O)[C@@H](O)[C@H]4O)cc(O)c3c2=O)cc1	-0.6%	>57	?	24.6%
